# Data reported in ChEMBL document CHEMBL1961873, “Compounds: GSK PKIS; Assays: Nanosyn kinase panel” (2012).
# Legend:
# [1] = molecular target: T1, Mitogen-activated protein kinase 12 (Homo sapiens) (UniProt P53778); details: at 1 µM;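 also: values are averaged p38gamma kinase inhibition readings, compounds tested at 1 µM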
# T1 sequence (whole entry): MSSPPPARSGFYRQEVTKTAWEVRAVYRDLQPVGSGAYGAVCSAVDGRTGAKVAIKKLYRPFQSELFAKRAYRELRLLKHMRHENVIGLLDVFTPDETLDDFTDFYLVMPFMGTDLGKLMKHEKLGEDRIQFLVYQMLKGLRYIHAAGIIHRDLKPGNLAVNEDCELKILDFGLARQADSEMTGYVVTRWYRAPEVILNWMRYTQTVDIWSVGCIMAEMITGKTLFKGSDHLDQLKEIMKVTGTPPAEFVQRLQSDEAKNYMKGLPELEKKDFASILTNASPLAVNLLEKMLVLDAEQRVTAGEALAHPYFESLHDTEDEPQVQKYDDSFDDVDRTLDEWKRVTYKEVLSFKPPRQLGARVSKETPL
# [2] = molecular target: SRSF protein kinase 1 (Homo sapiens) (UniProt Q96SB4); details: at 0.1 µM
# [3] = molecular target: SRSF protein kinase 1 (Homo sapiens) (UniProt Q96SB4); details: at 1 µM
# [4] = molecular target: Phosphatidylinositol 4,5-bisphosphate 3-kinase catalytic subunit alpha isoform (Homo sapiens) (UniProt P42336); details: at 0.1 µM
# [5] = molecular target: Phosphatidylinositol 4,5-bisphosphate 3-kinase catalytic subunit alpha isoform (Homo sapiens) (UniProt P42336); details: at 1 µM
# [6] = molecular target: T2, Phosphatidylinositol 4,5-bisphosphate 3-kinase catalytic subunit delta isoform (Homo sapiens) (UniProt O00329); details: at 0.1 µM
# T2 sequence (whole entry): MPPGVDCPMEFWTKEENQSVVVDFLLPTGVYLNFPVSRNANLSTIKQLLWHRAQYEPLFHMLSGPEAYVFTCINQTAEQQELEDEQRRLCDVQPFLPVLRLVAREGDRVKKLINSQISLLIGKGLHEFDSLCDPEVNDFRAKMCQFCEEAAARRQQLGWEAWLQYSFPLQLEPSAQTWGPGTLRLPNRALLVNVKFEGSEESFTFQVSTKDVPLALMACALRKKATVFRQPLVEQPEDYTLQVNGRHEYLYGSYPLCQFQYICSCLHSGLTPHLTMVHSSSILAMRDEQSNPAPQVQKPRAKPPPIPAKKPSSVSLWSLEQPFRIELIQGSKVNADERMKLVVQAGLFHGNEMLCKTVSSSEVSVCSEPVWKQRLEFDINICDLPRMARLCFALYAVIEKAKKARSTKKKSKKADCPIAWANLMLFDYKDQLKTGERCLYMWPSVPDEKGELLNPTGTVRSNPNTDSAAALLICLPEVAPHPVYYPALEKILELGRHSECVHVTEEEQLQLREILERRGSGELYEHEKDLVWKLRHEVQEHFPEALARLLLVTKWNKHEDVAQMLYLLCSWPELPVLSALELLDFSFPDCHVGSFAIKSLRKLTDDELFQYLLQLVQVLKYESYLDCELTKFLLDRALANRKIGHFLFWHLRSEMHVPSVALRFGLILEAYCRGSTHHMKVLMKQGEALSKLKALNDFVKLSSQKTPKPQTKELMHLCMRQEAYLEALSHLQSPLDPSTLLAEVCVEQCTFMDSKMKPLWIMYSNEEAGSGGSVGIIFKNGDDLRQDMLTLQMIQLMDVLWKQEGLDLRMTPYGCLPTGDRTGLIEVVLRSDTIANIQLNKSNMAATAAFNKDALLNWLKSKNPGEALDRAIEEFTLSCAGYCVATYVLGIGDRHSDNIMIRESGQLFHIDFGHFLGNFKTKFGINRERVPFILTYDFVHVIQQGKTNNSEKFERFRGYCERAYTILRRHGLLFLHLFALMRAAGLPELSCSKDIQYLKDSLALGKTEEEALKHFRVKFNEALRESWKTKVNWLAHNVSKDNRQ
# [7] = molecular target: T2, Phosphatidylinositol 4,5-bisphosphate 3-kinase catalytic subunit delta isoform (Homo sapiens); details: at 1 µM
# [8] = molecular target: Phosphatidylinositol 4-kinase beta (Homo sapiens) (UniProt Q9UBF8); details: at 0.1 µM
# [9] = molecular target: Phosphatidylinositol 4-kinase beta (Homo sapiens) (UniProt Q9UBF8); details: at 1 µM
# [10] = molecular target: Sphingosine kinase 1 (Homo sapiens) (UniProt Q9NYA1); details: at 0.1 µM
# [11] = molecular target: Sphingosine kinase 1 (Homo sapiens) (UniProt Q9NYA1); details: at 1 µM
# [12] = molecular target: T3, Sphingosine kinase 2 (Homo sapiens) (UniProt Q9NRA0); details: at 0.1 µM
# T3 sequence (whole entry): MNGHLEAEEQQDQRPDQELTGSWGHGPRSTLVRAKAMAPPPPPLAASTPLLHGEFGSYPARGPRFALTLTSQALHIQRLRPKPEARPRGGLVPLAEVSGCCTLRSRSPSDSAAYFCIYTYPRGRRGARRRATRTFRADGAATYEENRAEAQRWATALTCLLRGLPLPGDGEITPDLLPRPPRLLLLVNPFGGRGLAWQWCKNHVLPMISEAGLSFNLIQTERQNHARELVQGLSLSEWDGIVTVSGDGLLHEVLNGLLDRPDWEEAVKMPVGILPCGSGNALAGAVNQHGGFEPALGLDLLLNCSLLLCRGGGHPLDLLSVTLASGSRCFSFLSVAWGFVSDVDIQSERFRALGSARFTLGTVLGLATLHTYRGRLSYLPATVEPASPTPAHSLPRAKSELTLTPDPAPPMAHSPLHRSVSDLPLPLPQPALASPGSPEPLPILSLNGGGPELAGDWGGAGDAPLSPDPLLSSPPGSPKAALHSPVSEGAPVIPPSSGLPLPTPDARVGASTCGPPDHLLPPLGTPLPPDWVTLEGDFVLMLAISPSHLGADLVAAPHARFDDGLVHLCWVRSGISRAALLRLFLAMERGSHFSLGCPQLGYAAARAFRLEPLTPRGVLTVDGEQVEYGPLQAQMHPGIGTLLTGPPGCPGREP
# [13] = molecular target: T3, Sphingosine kinase 2 (Homo sapiens); details: at 1 µM
# [14] = molecular target: Casein kinase II subunit alpha (Homo sapiens) (UniProt P68400); details: at 0.1 µM
# [15] = molecular target: Casein kinase II subunit alpha (Homo sapiens) (UniProt P68400); details: at 1 µM
# [16] = molecular target: T4, Inhibitor of nuclear factor kappa-B kinase subunit alpha (Homo sapiens) (UniProt O15111); details: at 0.1 µM
# T4 sequence (whole entry): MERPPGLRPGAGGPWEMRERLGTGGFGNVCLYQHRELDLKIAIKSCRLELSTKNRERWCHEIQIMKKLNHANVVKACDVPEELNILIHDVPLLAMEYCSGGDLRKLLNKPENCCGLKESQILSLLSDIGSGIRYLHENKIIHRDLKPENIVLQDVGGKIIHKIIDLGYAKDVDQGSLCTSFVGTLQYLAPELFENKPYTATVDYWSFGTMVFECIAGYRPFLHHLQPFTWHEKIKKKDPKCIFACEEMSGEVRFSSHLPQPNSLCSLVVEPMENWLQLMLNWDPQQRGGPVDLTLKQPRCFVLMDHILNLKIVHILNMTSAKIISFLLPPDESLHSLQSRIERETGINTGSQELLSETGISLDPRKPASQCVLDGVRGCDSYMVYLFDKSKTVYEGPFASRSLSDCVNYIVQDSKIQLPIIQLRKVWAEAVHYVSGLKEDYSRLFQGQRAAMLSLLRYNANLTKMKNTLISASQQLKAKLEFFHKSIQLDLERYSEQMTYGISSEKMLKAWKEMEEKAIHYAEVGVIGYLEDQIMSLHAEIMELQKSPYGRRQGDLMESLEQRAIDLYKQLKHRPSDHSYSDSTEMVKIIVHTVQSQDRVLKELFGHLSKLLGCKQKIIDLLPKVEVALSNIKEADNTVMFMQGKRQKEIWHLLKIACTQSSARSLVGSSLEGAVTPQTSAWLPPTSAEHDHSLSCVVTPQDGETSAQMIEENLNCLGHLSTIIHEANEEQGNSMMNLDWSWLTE
# [17] = molecular target: T4, Inhibitor of nuclear factor kappa-B kinase subunit alpha (Homo sapiens); details: at 1 µM
# [18] = molecular target: T5, Inhibitor of nuclear factor kappa-B kinase subunit beta (Homo sapiens) (UniProt O14920); details: at 0.1 µM
# T5 sequence (whole entry): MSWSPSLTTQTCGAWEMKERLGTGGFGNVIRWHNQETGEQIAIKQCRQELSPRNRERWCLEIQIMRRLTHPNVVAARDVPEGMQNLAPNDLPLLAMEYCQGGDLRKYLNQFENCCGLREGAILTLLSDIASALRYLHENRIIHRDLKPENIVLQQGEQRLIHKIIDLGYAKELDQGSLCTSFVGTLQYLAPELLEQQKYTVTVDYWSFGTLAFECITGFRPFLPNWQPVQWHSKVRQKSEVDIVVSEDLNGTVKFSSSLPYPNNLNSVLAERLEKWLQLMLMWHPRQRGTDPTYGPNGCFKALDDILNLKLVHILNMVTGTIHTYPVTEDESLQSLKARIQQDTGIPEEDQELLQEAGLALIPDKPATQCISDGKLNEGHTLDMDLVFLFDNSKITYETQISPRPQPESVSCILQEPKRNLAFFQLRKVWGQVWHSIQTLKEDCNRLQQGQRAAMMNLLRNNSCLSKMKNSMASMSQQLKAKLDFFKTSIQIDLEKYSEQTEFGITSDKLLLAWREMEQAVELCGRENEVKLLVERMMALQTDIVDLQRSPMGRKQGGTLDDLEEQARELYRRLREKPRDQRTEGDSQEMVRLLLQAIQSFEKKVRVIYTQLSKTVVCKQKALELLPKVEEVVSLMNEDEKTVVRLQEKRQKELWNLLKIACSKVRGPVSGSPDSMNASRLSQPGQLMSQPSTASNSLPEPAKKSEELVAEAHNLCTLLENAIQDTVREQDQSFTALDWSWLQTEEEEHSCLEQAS
# [19] = molecular target: T5, Inhibitor of nuclear factor kappa-B kinase subunit beta (Homo sapiens); details: at 1 µM
# [20] = molecular target: T6, Inhibitor of nuclear factor kappa-B kinase subunit epsilon (Homo sapiens) (UniProt Q14164); details: at 0.1 µM;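 also: mean inhibition of IKKε reported, from the GSK PKIS dataset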
# T6 sequence (whole entry): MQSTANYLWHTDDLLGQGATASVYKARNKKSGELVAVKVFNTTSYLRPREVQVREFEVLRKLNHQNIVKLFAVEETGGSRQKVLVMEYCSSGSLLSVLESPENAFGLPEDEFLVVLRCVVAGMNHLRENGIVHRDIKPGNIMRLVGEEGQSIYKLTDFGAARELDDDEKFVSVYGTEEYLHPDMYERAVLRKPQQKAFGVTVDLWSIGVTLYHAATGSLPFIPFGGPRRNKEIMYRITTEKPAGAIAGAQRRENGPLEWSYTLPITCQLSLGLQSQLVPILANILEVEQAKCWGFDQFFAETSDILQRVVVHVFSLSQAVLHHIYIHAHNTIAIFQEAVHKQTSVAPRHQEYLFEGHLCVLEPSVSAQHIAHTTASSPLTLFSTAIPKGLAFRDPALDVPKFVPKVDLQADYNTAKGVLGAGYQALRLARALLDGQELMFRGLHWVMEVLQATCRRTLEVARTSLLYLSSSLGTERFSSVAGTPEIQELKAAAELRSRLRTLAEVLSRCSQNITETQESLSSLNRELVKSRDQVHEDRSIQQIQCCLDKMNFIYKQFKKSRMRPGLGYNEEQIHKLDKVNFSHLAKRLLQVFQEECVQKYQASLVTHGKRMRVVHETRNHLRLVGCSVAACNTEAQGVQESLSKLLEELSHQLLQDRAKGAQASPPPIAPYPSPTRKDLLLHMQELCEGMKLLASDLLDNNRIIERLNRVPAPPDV
# Sequence of Phosphatidylinositol 4-kinase beta (Homo sapiens) (Q9UBF8 2-816 limits assumed): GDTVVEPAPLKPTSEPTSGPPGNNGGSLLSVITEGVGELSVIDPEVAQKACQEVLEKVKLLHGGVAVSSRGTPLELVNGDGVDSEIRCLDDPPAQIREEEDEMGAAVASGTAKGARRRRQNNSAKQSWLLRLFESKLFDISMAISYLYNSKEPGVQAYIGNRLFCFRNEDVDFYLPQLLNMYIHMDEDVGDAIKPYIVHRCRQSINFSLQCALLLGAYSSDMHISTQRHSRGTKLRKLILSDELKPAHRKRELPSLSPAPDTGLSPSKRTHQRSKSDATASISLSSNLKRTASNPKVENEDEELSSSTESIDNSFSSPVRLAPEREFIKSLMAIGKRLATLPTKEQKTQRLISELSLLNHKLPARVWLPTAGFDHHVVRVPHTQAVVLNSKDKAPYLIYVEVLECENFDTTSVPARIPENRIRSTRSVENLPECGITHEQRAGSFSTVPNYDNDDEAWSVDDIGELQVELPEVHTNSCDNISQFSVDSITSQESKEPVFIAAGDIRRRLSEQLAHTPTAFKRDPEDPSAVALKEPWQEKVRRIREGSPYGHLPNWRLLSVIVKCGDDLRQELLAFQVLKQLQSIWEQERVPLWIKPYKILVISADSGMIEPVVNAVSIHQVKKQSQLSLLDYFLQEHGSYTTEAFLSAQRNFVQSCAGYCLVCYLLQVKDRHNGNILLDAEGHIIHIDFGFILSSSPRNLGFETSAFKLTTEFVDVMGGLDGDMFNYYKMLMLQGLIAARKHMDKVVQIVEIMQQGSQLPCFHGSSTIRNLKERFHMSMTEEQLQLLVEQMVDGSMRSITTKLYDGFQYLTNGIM
# Sequence of Phosphatidylinositol 4,5-bisphosphate 3-kinase catalytic subunit alpha isoform (Homo sapiens) (P42336 whole entry, canonical isoform): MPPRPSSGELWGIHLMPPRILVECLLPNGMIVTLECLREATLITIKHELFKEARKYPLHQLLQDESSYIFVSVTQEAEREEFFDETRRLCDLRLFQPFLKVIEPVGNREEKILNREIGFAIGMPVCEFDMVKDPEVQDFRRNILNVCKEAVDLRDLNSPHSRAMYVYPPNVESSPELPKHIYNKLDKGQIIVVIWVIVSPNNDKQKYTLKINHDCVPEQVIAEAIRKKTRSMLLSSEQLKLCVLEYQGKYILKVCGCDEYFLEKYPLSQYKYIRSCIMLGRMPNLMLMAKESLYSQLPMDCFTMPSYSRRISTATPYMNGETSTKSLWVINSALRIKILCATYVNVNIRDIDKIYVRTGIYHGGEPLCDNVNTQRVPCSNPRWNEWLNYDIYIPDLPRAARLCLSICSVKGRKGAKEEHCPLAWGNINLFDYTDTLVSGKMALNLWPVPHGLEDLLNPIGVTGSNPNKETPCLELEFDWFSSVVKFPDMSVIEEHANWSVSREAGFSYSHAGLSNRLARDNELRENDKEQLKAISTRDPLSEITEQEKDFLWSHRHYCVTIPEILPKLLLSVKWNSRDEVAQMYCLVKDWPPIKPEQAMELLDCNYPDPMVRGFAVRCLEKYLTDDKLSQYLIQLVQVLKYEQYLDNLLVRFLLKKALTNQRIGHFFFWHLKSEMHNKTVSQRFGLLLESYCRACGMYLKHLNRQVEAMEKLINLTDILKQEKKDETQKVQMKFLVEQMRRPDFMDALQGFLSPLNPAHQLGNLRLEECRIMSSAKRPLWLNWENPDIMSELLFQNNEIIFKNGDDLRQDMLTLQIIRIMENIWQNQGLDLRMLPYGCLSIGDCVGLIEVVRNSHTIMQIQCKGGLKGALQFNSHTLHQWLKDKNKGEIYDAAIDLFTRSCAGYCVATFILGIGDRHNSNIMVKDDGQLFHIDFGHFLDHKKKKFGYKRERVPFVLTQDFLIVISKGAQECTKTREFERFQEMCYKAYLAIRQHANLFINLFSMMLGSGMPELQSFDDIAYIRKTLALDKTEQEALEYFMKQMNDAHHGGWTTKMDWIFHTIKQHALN
# Sequence of Casein kinase II subunit alpha (Homo sapiens) (P68400 whole entry, looked up): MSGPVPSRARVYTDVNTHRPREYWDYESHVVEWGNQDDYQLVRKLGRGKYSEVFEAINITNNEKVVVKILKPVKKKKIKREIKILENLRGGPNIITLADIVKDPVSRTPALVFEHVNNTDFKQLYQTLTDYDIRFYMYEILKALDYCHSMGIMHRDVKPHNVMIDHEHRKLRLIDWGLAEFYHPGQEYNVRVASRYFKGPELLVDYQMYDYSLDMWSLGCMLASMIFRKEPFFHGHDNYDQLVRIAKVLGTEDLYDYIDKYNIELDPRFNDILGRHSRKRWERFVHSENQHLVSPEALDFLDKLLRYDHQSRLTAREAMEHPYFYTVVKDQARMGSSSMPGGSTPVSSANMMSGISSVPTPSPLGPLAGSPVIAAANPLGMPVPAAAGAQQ
# Sequence of Sphingosine kinase 1 (Homo sapiens) (Q9NYA1 whole entry): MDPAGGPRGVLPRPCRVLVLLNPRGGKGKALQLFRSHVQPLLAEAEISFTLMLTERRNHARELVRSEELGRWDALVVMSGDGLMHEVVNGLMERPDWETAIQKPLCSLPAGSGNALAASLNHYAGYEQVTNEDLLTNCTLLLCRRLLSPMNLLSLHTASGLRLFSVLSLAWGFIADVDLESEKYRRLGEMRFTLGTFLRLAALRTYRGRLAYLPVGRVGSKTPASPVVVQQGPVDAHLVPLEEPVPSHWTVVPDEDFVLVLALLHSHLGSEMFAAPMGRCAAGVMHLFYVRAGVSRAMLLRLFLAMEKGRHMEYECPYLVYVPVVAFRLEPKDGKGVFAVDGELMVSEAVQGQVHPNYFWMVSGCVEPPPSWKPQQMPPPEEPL
# Sequence of SRSF protein kinase 1 (Homo sapiens) (Q96SB4 whole entry, canonical isoform): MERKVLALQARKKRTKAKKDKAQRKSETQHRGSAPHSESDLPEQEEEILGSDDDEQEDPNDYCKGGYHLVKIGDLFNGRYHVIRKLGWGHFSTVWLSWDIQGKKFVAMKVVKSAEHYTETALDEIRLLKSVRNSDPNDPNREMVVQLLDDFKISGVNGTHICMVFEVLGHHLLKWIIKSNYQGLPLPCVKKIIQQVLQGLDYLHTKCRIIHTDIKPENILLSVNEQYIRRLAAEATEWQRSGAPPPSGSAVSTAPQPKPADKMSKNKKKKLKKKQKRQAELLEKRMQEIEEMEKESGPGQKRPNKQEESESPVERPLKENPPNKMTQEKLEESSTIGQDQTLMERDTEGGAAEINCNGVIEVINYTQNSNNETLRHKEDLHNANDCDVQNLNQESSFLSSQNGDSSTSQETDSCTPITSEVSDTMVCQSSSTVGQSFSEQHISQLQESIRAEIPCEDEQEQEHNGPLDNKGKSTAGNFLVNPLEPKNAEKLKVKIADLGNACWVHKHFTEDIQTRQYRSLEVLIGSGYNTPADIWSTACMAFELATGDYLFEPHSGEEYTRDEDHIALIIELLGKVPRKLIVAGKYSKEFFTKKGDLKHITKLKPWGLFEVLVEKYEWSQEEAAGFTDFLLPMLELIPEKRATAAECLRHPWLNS
SMILES,inhibition [1] [%],inhibition [2] [%],inhibition [3] [%],inhibition [4] [%],inhibition [5] [%],inhibition [6] [%],inhibition [7] [%],inhibition [8] [%],inhibition [9] [%],inhibition [10] [%],inhibition [11] [%],inhibition [12] [%],inhibition [13] [%],inhibition [14] [%],inhibition [15] [%],inhibition [16] [%],inhibition [17] [%],inhibition [18] [%],inhibition [19] [%],inhibition [20] [%]
O=C(Nc1n[nH]c2cc(-c3cc(F)ccc3F)ccc12)C1CC1,2.66,-2.08,-4.65,1.92,3.65,2.22,4.33,-2.33,3.14,0.01,-2.44,2.23,0.13,2.27,2.39,8.06,7.87,4.95,5.11,4.29
CS(=O)(=O)CCNCc1ccc(-c2ccc3ncnc(Nc4ccc(OCc5ccccc5)c(Br)c4)c3c2)o1,3.4,-3.23,-2.26,3.6,1.93,0.72,2.81,-4.04,-0.22,-0.92,-1.39,-0.25,-1.58,13.7,5.24,3.37,1.56,9.38,11,6.98
Cc1ccc(C(=O)NC2CCC2)cc1-c1ccc(C(=O)NCC2CC2)cc1,1.52,-1.15,-3.91,1.03,2.46,0.19,3.4,-3.28,0.35,0.24,-2.08,0.15,-0.32,0.14,-0.02,5.36,2.23,3.94,0.66,3.52
COc1cc2ncn(-c3cc(OCc4cccs4)c(C(N)=O)s3)c2cc1OC,1.93,1.92,7.84,2.89,8.89,2.03,12.9,4.6,-3.17,0.03,-0.69,0.11,-0.11,5.63,20.8,3.56,4.87,3.09,6.07,7.67
c1ccc(Oc2ccc(Nc3ncc(-c4ccccc4)o3)cc2)cc1,1.07,-0.83,0.96,4.13,5.69,6.64,7.88,2.11,4.73,0.41,0.89,3.77,-0.07,3.77,5.82,5.9,-0.96,1.69,-1.75,1.29
O=C(Nc1ccc(Oc2ccc3[nH]c(NC(=O)c4ccccc4)nc3c2)cc1)Nc1cc(C(F)(F)F)ccc1F,3.12,-0.76,7.91,0.59,8.12,-0.81,8.31,1.83,-2.27,0.81,3.13,17.6,-0.1,2.74,4.99,-5.25,-0.85,4.57,2.88,3.68
